Among all 1,300 compounds or so, fewer than 10 were called active. Not shown: some 3% with an inconclusive outcome. The call rests on the fitted dose curve; in most records, active means well fitted inhibition curve with a large enough effect; inconclusive means small, poorly fitted or top-dose-only effect; inactive means flat fitted curve, though single readings scatter. The list is a sample of the results.

In this assay the test system is T1, .
T1 sequence (whole entry): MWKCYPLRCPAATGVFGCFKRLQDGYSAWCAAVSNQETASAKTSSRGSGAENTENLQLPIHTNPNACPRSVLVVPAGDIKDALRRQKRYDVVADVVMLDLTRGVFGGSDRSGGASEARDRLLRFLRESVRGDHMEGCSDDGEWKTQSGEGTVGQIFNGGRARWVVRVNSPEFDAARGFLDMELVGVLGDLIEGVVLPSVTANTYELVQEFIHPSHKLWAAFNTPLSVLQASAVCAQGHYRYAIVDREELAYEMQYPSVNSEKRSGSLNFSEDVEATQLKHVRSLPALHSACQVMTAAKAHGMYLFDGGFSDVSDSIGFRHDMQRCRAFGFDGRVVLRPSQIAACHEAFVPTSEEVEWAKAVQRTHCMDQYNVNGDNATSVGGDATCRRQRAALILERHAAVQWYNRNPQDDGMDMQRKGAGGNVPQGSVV
As to the kind of experiment: qHTS of Trypanosoma Brucei Inhibitors: LOPAC Validation (AID 624147). (In general: Quantitative high-throughput screening tests each substance at several concentrations.)
`N.N.[Cl][Pt][Cl]`: the molecule was classed as active.

Values taken from the GenesisPotency data set.
